Laboratory results as given in PubChem BioAssay AID493074 (National Center for Advancing Translational Sciences (NCATS), 2011).
This is one part of the list. Inconclusive results are not listed. Activity calls are given as the source filed them. The call rests on the fitted dose curve; in most records, active means well fitted cell-killing curve with a large enough effect; inconclusive means small, poorly fitted or top-dose-only effect; inactive means no such curve, though single readings can be large or run the other way.

Test: H358 Cell Viability Secondary Assay for qHTS Assay for Epigenetic Modulators: Round 2
Settings: H358 NSCLC viability, ATP luminescence, 72 h
Source text: NIH Molecular Libraries Screening Centers Network [MLSCN] NIH Chemical Genomics Center [NCGC] MLSCN Grant: 1 X01 MH079860-01 Assay Provider: Elisabeth D. Martinez, University of Texas SW Medical Center NCGC Assay Overview: This secondary assay characterizes selected actives identified in the qHTS of the Locus Derepression (LDR) assay (PubChem AID 1865). The LDR assay detects the derepression of a GFP reporter that is stably integrated in a region of the genome of murine c127i mammary cells that is presumably silenced. Compounds that cause derepression of the locus to express GFP are identified by enumerating GFP positive cells using a laser-scanning microplate cytometer. Selected LDR actives were assayed for killing of H358 non-small cell lung carcinoma (NSCLC) cells. […] Cell viability was measured using a luminescence-based detection reagent that measures cellular ATP levels.
NCGC Assay Protocol Summary H358 cells were seeded at 125 cells/5 uL/well in white, solid bottom, 1536 well plates (Greiner). […] Plates were incubated 72 hours at 37deg C and 5% CO2, then 3.5 uL/well CellTiter-Glo(R) (Promega) detection reagent was added, plates were incubated at ambient temperature for 10 minutes and luminescence was measured by a ViewLux (Perkin Elmer) reader. […] A quantitative high-throughput screen identifies potential epigenetic modulators of gene expression. […]

SMILES	Potency
O=C1NC(=O)N(CCc2ccc(F)cc2)C(=O)/C1=C/C=C/c1ccccc1	8.88 µM (active)
